# The panel holds about 83,000 compounds, 20% with a hit somewhere; the sample as a whole holds those more often.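 Plates (96-well) were seeded with cells, treated with compound at one concentration, and incubated for 48 hours before percent growth was determined.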 Unmarked numbers belong to inactive results. Activity calls are given as the source filed them. The calls were made as follows: active = growth percent below 10; inactive = the rest.
# How the values were obtained:
# Assay in all cases: NCI-60 one-dose screen, 48 h (100 = growth as untreated, 0 = no growth, -100 = all killed)
# Conditions in all cases: 10 µM unless noted
# NCI-H23 lung = system: NCI-H23 lung
# NCI-H226 lung = system: NCI-H226 lung
# NCI-H322M lung = system: NCI-H322M lung
# HOP-62 NSCLC = system: HOP-62 NSCLC
# NCI-H460 lung = system: NCI-H460 lung
# HOP-92 NSCLC = system: HOP-92 NSCLC
# NCI-H522 lung = system: NCI-H522 lung
# A549/ATCC NSCLC = system: A549/ATCC NSCLC
# 786-0 renal = system: 786-0 renal
# COLO 205 colon = system: COLO 205 colon
Compound,growth (NCI-H23 lung),growth (NCI-H226 lung),growth (NCI-H322M lung),growth (HOP-62 NSCLC),growth (NCI-H460 lung),growth (HOP-92 NSCLC),growth (NCI-H522 lung),growth (A549/ATCC NSCLC),growth (786-0 renal),growth (COLO 205 colon)
COc1cc(OC)c(C(=O)/C=C/c2ccc(C#N)cc2)c(OC)c1,20.1%,28.9%,17.3%,13.6%,-3.34% (active),12.8%,-5.25% (active),7.11% (active),10.6%,9.97% (active)
CC/C=C\C[C@H]1C/C=C2/C(=O)C(Cl)=C[C@@H]2C/C=C\CCCC(=O)O1,-34.1% (active),-11% (active),0.0936% (active),-14.8% (active),-43% (active),-56.8% (active),-60.6% (active),-9.19% (active),-80.7% (active),-59.9% (active)
COc1ccc(Cn2cc(COc3cc(/C=C/C(=O)c4cc(OC)c(OC)c(OC)c4)ccc3OC)nn2)cc1,107%,89.4%,52.4%,19.2%,96.4%,45%,41.6%,60.1%,81%,81.9%
CCOC(=O)C1=C(CSC(=S)N(C2CCCCC2)C2CCCCC2)N(C)C(=O)NC1c1ccccc1 (stereo not given),76.5%,58.8%,91.9%,63.1%,12.7%,69%,58.1%,47.2%,48.6%,60.6%
C=C1C(=O)O[C@H]2[C@H]1CC/C(COC(=O)NCc1cc(OC)cc(OC)c1)=C\CC[C@@]1(C)O[C@@H]21,20.8%,13.2%,73.4%,44.9%,34.9%,-21.6% (active),-52.7% (active),51.2%,-37.7% (active),-64.9% (active)
NC(CC(N)C(=O)O)C(=O)O (stereo not given),107%,103%,103%,117%,108%,115%,79.7%,99.4%,105%,115%
Cc1oc2nc[nH]c(=O)c2c1C(=O)/C=C/c1ccc(Cl)cc1Cl,90%,107%,92.4%,92.6%,93.4%,95.5%,39.1%,78.7%,83.8%,107%
COc1ccc(C(=O)c2cc(OC)c(OC)c(OC)c2)cc1/C=C/C(=O)c1ccc(O)cc1,18.5%,58.5%,70.7%,88.9%,9.99% (active),42.8%,-79.3% (active),68.9%,26.4%,54.3%
C=C1C(=O)O[C@H]2[C@H]1CC/C(COC(=O)NCCc1cccc(OC)c1)=C\CC[C@@]1(C)O[C@@H]21,75.1%,41.3%,91.7%,66.6%,74.5%,44%,-30.8% (active),79.2%,5.24% (active),-35.3% (active)
COc1cccc(NC(=O)Cn2cc3c(=O)oc4ccccc4c3n2)c1,102%,104%,98.9%,116%,101%,93.8%,83.1%,105%,98.4%,101%
COc1cc(C(=O)N2CCN(C(=O)c3ccco3)CC2)c(N)cc1OCc1ccccc1,111%,88.4%,91.3%,94.6%,113%,61%,84.4%,93.3%,95.6%,125%
c1ccc2c(c1)Oc1ccccc1C2C1c2ccccc2Oc2ccccc21,90.6%,103%,94.1%,89.6%,95.9%,94.8%,87.6%,88.3%,94.1%,99.5%
COc1cc(/C=C2\CCCC3=C2NC(C)=NC3c2cc(OC)c(OC)c(OC)c2)cc(OC)c1OC (stereo not given),33.9%,37.7%,41.1%,22%,-28% (active),70.7%,51.8%,16.2%,18%,19.2%
COc1ccc(/C=C/C(=O)c2cc(OC)c(OC)c(OC)c2)cc1OCc1cn(Cc2ccc(F)cc2)nn1,103%,76.8%,33.6%,4.52% (active),95.8%,55.9%,26.4%,29.7%,49.3%,66.4%
CCN(CC)CCCC(C)N=c1cc(Nc2cc(=NC(C)CCCN(CC)CC)c3cc(OC)ccc3o2)oc2ccc(OC)cc12 (stereo not given),-43.3% (active),2.33% (active),-38.4% (active),-41.6% (active),-38.7% (active),-29.9% (active),-78.6% (active),-48.6% (active),-7.34% (active),-96.2% (active)
CSc1ccccc1C#C/C=C\C#Cc1ccccc1N1CCCC1=O,53.4%,62.5%,91.5%,60.2%,24.7%,40.7%,70.5%,63.2%,71.1%,65.2%
COc1cc(C2C=C(C)N=C3SC(C)=NN32)cc(OC)c1OC (stereo not given),94.8%,107%,116%,95.9%,114%,90.9%,89.8%,103%,105%,96.3%
COc1ccc(-c2nnc(COc3ccc(NC(=O)Nc4ccc(Cl)c(C(F)(F)F)c4)cc3F)o2)cc1,-20.2% (active),33.5%,33%,36.4%,-25.4% (active),-13.4% (active),-54.6% (active),11.1%,24.7%,-7.23% (active)
Cc1cc(NC(=O)COC(=O)c2sc3cc(F)ccc3c2Cl)no1,108%,101%,112%,96.2%,116%,91.8%,99.3%,103%,101%,104%
Nc1nc(-c2cc3ccccc3o2)cc(=O)c(=O)[nH]1,105%,95.7%,95.4%,96.6%,98.1%,-2.74% (active),91.9%,110%,107%,106%
COc1cc2oc(-c3cccc(NC(=O)Nc4ccc5c(c4)OCO5)c3)cc(=O)c2c(OC)c1OC,64.5%,87.6%,79.4%,63.2%,37.7%,17.2%,41.5%,61%,65.1%,75.8%
COc1ccc(/C=C2\CCCC3=C2NC(C)=NC3c2ccc(OC)c(OC)c2)cc1OC (stereo not given),29.1%,-22.4% (active),47.4%,32.1%,0.649% (active),30.1%,-7.42% (active),18%,9.19% (active),-29.8% (active)
COc1ccc(C(=O)c2cc(OC)c(OC)c(OC)c2)cc1/C=C/C(=O)c1ccc2c(c1)OCO2,-3.44% (active),0.564% (active),52.9%,69.8%,14.6%,64%,-43% (active),53.5%,29.6%,27.9%
C=CCN=C1NC(=O)/C(=C/c2cc(C(C)(C)C)c(O)c(C(C)(C)C)c2)S1,90.2%,97.7%,87.9%,77.2%,72.8%,82.2%,44.5%,63.4%,66.1%,81.3%
CCNC(=O)C1CCCN1C(=O)C(CCCN=C(N)N)NC(=O)C(CC(C)C)NC(=O)C(CC(C)C)NC(=O)C(Cc1ccc(O)cc1)NC(=O)C(CO)NC(=O)C(Cc1c[nH]c2ccccc12)NC(=O)C(Cc1cnc[nH]1)NC(=O)C1CCC(=O)N1 (stereo not given),87.8%,111%,119%,96.8%,107%,92%,74.1%,81.6%,104%,94.9%
O=[N+]([O-])c1cccc(-c2cc(-c3cc(Br)ccc3O)[nH]n2)c1,28.5%,52.6%,24.4%,25.2%,7.48% (active),4.45% (active),15.1%,21.7%,27.2%,17.6%
NC(=O)c1ccc2c(c1)OCO2,89.2%,98.5%,107%,112%,109%,90.2%,91.9%,105%,105%,113%

# — PubChem BioAssay (NCI)
